The results in this text go back to PubChem BioAssay (NCI).

Test in all cases: NCI-60 one-dose screen, 48 h (100 = growth as untreated, 0 = no growth, -100 = all killed)
What all share (conditions): 10 µM unless noted

Assay [1] relates to HCT-15 colon.
The subject of assay [2] is HT29 colon.
Assay [3] concerns SNB-75 CNS.
Assay [4] relates to SNB-19 CNS.
Assay [5] has as its system U251 CNS.
For assay [6], the system named is PC-3 prostate.
The test system of assay [7] is SK-MEL-5 melanoma.
The test system of assay [8] is UACC-62 melanoma.
Assay [9] concerns LOX IMVI melanoma.
In assay [10] the test system is SK-MEL-28 melanoma.
In assay [11] the test system is SK-MEL-2 melanoma.
Assay [12] concerns EKVX NSCLC.
Assay [13] has as its system SN12C renal.
Assay [14] relates to UO-31 renal.
For assay [15], the system named is TK-10 renal.
Assay [16] concerns ACHN renal.
Assay [17] has as its system CAKI-1 renal.
Assay [18] concerns A498 renal.
Assay [19] deals with CCRF-CEM leukemia.
Assay [20] concerns MOLT-4 leukemia.

The structures appear in SMILES notation. The panel holds about 83,000 compounds, 20% with a hit somewhere; the sample as a whole holds those more often.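 For each line, cells grew in 96-well plates with the test compound present at a single concentration for 48 hours.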 Values without a mark were called inactive. Active and inactive are the calls of the source. The calls were made as follows: active = growth percent below 10; inactive = the rest.

For the compound `Cn1cc(-c2nnc(N)nc2-c2c[nH]c3ccc(F)cc23)c2cc(F)ccc21`, the growth in assay [1] was 62%; in assay [2], 73.8%; in [3], 100%; in assay [4], 75.8%; in assay [5] it was 70.6%; in assay [6], 72.2%. Moreover, the growth in [7] is 96.8%; in [8] it was 73.8%; in [9] it was 65.4%; in [10], 94.4%; in [11] it was 97.1%; in [12], 89.1%. Further, the growth is 81.3% in assay [13]; 57.1% in assay [14]; 121% in [15]; 47.7% in assay [16]; 76.4% in [17]; 86.3% in assay [18]. Moreover, the results for the growth in assay [19] and in assay [20] were 39.4% and 23.5%, respectively.
For the compound `Nc1ncc(-c2ccc(NS(=O)(=O)c3ccc(Cl)c(Cl)c3)cc2)[nH]1`, the growth in assay [1] is 94.6%; in [2], 107%; in assay [3], 90.9%; in assay [4], 87.7%; in assay [5], 92.3%; in assay [6] it was 76.5%. In addition, the growth is 97.2% in assay [7]; 78.2% in assay [8]; 89.5% in assay [9]; 99.3% in [10]; 105% in [11]; 86.7% in assay [12]. Also, the growth in [13] was 90.9%; in assay [14], 76.3%; in assay [15], 80%; in assay [16] it was 95.7%; in assay [17], 71.6%; in [18] it was 85.1%. For the same compound, the growth in assay [19] was 55.2%; in assay [20], 73.9%.
For `Cc1ccc(C2=Nn3c(nnc3-c3ccccc3)SC2)cc1`, the growth in assay [1] was 23%; in assay [2], 4.8% (active); in [3], -4.24% (active); in [4], 31.4%; in assay [5] it was 25.5%; in assay [6], 35.2%. Further, the growth in assay [7] was 21.5%; in assay [8] it was 41.4%; in assay [9] it was 49%; in assay [10], 76.2%; in assay [11], -14.8% (active); in [12], 39.3%. The growth was 47.5% in assay [13]; 43.1% in assay [14]; 48.3% in assay [15]; 52.1% in assay [16]; 34.4% in [17]; -12.4% (active) in assay [18]. Moreover, the results for the growth in [19] and in assay [20] were 23.6% and 44.4%, respectively.
Consider `CCn1c(SCC(=O)Nc2cccc(C(=O)/C=C/c3ccccc3Cl)c2)nc2ccccc2c1=O`, for which the growth in assay [1] was 55.2%; in [2] it was 67.1%; in [3] it was 89.5%; in assay [4] it was 82.3%; in [5], 73.4%; in [6], 75.4%. Further, the growth is 93.5% in assay [7]; 79.9% in [8]; 27.6% in assay [9]; 98.3% in assay [10]; 110% in [11]; 85.8% in assay [12]. The growth in assay [13] was 88.4%; in assay [14], 68%; in [15], 125%; in assay [16], 97%; in assay [17], 84.6%; in assay [18], 94%. The growth in assay [19] was 77.8%; in assay [20] it was 93.2%.
Regarding `CC1(C)CC[C@]2(CN)CC[C@]3(C)C(=CC[C@@H]4[C@@]5(C)CCCNC(C)(C)[C@@H]5CC[C@]43C)[C@H]2C1`, the growth was 71.7% in assay [1]; 40.7% in assay [2]; 99.1% in [3]; 101% in assay [4]; 89.4% in [5]; 87.6% in assay [6]. Besides, the growth was 98.8% in [7]; 105% in assay [8]; 81.9% in assay [9]; 103% in [10]; 108% in assay [11]; 96% in [12]. In addition, the growth in [13] is 99.5%; in assay [14], 89%; in [15], 111%; in assay [16] it was 109%; in [17], 93.2%; in assay [18], 98%. Besides, the growth in assay [19] was 79.4%; in assay [20] it was 82.8%.
Turning to `CC1(C)[C@@H](O)CC[C@]2(C)[C@H]3CC[C@@H]4[C@H]5[C@H](C(=O)/C=C\c6ccccn6)CC[C@]5(O)CC[C@@]4(C)[C@]3(C)CC[C@@H]12`, the growth is 15% in assay [1]; 28% in [2]; 26.2% in assay [3]; 48.3% in assay [4]; 37.7% in assay [5]; 39.9% in assay [6]. For the same compound, the growth in assay [7] is 54.1%; in [8], 41.7%; in assay [9], -21.8% (active); in assay [10], 51.4%; in assay [11] it was 77.8%; in [12] it was 42.5%. Also, the growth in assay [13] was 50.5%; in [14], 50.8%; in [15] it was 77.5%; in [16], 32.6%; in assay [17], 33.9%; in [18] it was 22%. For the same compound, the growth is -0.82% (active) in assay [19] and -8.46% (active) in assay [20].
As for `O=C(c1ccc(O)cc1)[C@@H]1CN[C@@]2(C(=O)Nc3ccccc32)[C@H]1c1ccc(F)cc1`, the growth in [1] was 94.8%; in assay [2], 110%; in assay [3], 103%; in assay [4], 92.8%; in assay [5] it was 102%; in assay [6] it was 88.8%. Besides, the growth was 101% in [7]; 86% in [8]; 110% in assay [9]; 105% in assay [10]; 104% in assay [11]; 91.9% in assay [12]. In addition, the growth in [13] is 98.6%; in [14], 77.3%; in assay [15], 123%; in assay [16], 94.5%; in [17], 106%; in assay [18], 112%. Further, the values for the growth in assay [19] and in assay [20] were 99.2% and 90.5%, respectively.
Consider `N=c1c2cc(-c3ccccc3)oc2ncn1/N=C/c1ccc(Cl)cc1`, for which the growth is 56.8% in assay [1]; 98.7% in assay [2]; 88.7% in assay [3]; 86.5% in assay [4]; 66.4% in assay [5]; 82.2% in assay [6]. Besides, the growth in assay [7] is 91.2%; in assay [8], 90.6%; in [9] it was 63.3%; in assay [10] it was 82.9%; in assay [11], 101%; in [12], 84.7%. Moreover, the growth in assay [13] is 62.6%; in assay [14] it was 94%; in assay [15] it was 112%; in [16], 34.3%; in assay [17] it was 97.7%; in assay [18], 99.7%. In addition, the values for the growth in assay [19] and in assay [20] were 71.2% and 88.2%, respectively.
